Measured values from PubChem BioAssay AID570 (The Scripps Research Institute Molecular Screening Center, 2006).
Screen size: about 65,000 compounds; about 45 (0.07%) were called active.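 The calls were made as follows: active = inhibition above the mean of compound-free control plate wells plus 3 SD (cut at about 14% in these data); inactive = the rest.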 The list comes from a sample in which actives are over-represented; it also holds similar structures and randomly drawn compounds.

target: Collagenase 3 (Homo sapiens) (UniProt P45452); test: inhibition of MMP13 collagenase activity – biochemical, FRET peptide cleavage, primary screen (AID 570); details: MMP-13 fTHP FRET cleavage, Mca fluorescence; at 4 µM; hits give high values;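 also: 0% = DMSO wells and 100% = wells with reference MMP-13 inhibitor after basal subtraction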

inhibition, inactive:
COC(CCN(C)C)(c1ccccc1)c1ccccc1 -0.2%
CCC1CCCCN1C(=O)Nc1cccc(NC(=O)N2CCCCC2CC)c1 (stereo unspecified) -2.3%
CCOc1ccc(C(=O)Nc2ccncc2)cc1 3.1%
Cc1cccc(-n2c(O)c(C=Nc3ccccc3N)c(=O)[nH]c2=O)c1 -15.8%
CCOC(=O)C(CCOc1cccc(CC)c1)C(=O)OCC 4.3%
Cn1c(=O)n(CCc2ccccc2)c(=O)c2c1nc1n2CCCN1c1ccccc1 -0.2%
CCOC(=O)N1CCN(C(=O)C2CCN(S(C)(=O)=O)CC2)CC1 -0.8%
O=C(Cn1cnc2c(cnn2-c2ccccc2)c1=O)NCc1ccccc1 -2%
COc1ccc(C2C(C(=O)N3CCN(c4ccc(OC)cc4)CC3)c3ccccc3C(=O)N2C)cc1 (stereo unspecified) 2.8%
O=C1Nc2c(Br)cc(Br)cc2C1(O)N1CCOCC1 (stereo unspecified) -2.4%
COc1ccc(S(=O)(=O)N2CCCCC2)cc1Br 3.3%
CCOC(=O)CNC(=O)CSc1nnc(-c2cccc(OC)c2)n1CC 3.6%
O=C(CN1CCN(c2ncc(C(F)(F)F)cc2Cl)CC1)Nc1ccc2c(c1)OCO2 2.7%
C=CCNc1nnc(C)c2ccccc12 3.5%
COc1ccccc1N1CCN(C(=O)c2cn(-c3ccccc3)nc2-c2cccnc2)CC1 -5.4%
COc1ccc(CNC2CCCCC2)cc1 5.3%
COc1ccc(Cn2nnc3c(=O)[nH]c(C4CCN(C(=O)c5ccccc5Cl)CC4)nc32)cc1 7.2%
CN(CCCC(=O)Nc1nccs1)S(=O)(=O)c1ccc(Cl)cc1 6%
CCCCCCC(=O)N(O)C1CC(=O)N(c2ccccc2)C1=O (stereo unspecified) 1%
Cc1[nH]c2ccccc2c1C(=O)CSCC(=O)O -0.3%
CC(C)(C)c1cc(CN2CCN(CCC#N)CC2)cc(C(C)(C)C)c1O -0.2%
COC(=O)c1ccc(Oc2nc(NC(C)C)nc(SC)n2)cc1 0.3%
O=C(CSc1nnc(-c2cccs2)n1-c1ccccc1)N1CCN(C(=O)c2ccco2)CC1 2.3%
FC(F)(F)c1cc(-c2cccs2)nc(NCc2ccco2)n1 -3.9%
CC(C)(C)c1csc(NC2=NS(=O)(=O)c3ccccc32)n1 0.2%
COc1ccccc1OCCC(=O)OCC(=O)NC(=O)NC(C)(C)C 3.7%
CC(NC(=O)c1ccco1)C(=O)Nc1nc(-c2ccccn2)cs1 (stereo unspecified) 1.6%
Cc1ccsc1-c1nc(CSCC(=O)NCCN2CCCC2)c(C)o1 -72.5%
CCc1nnc(NC(=O)c2c(O)c3c([nH]c2=O)CCCC3)s1 -11%
CC(=O)NC(C)(C)C1CC=C(C)/C(=N\O)C1 (stereo unspecified) 4.1%
N#CCSc1nc2ccccc2c(=O)n1-c1ccccc1 -3.9%
O=C(CSc1n[nH]c(-c2cccnc2)n1)Nc1ccnc2ccccc12 -1.2%
C=CCOc1ccc(C2/C(=C(\O)c3c(C)[nH]c(C(=O)OC)c3C)C(=O)C(=O)N2CCN(C)C)cc1 (stereo unspecified) 2.9%
CCOC(=O)c1ccc(-n2c(C)nc3c(cnn3-c3ccccc3C)c2=O)cc1 7.5%
CC1(C)Oc2ccc3ccc(=O)oc3c2/C(=C/NCCO)C1=O 2.5%
CCC(=O)Nc1cccc(NC(=O)c2cccnc2)c1 -1.1%
COC(=O)c1c(-c2ccc(C)cc2)csc1N -8.5%
NC(CSC12CC3CC(CC(C3)C1)C2)C(=O)O (stereo unspecified) 2.6%
COC(=O)c1ccc(CSc2nc3ccccc3c(=O)n2-c2cccc(OC)c2)o1 -1.5%
O=C(O)C1CCN(S(=O)(=O)N2CCOCC2)CC1 -0.5%
CC12CCC(C(=O)N3CCN(c4ncccn4)CC3)(c3nc4ccccc4nc31)C2(C)C (stereo unspecified) 0.1%
COCCNCCOCCOc1cccc(OC)c1 -0.9%
C=CCNC(=O)c1cc(-c2ccccc2O)on1 6%
CCOC(=O)N1CCN(C(=O)CNC(=O)Cc2ccc(Cl)cc2)CC1 -1.6%
CCOC(=O)CSc1nnc(CNc2ccc(F)cc2)o1 -2.2%
O=C(CN(CC1CCCO1)C(=O)CNS(=O)(=O)c1ccccc1)NCc1ccccc1 (stereo unspecified) -0.3%
O=c1[nH]c(=O)n(Cc2ccco2)c2c1C(C(F)(F)F)(C(F)(F)F)N=C(c1ccco1)N2 -3.7%
C=CCSc1nnc(Cn2c(=O)sc3ccccc32)n1C -10.7%
CCOC(=O)n1c(SCC(=O)N(CC)CC)nc2ccccc21 -1.9%
COc1ccc(NS(=O)(=O)c2ccc(NC(=O)C(C)(C(F)(F)F)C(F)(F)F)cc2)nn1 -10.5%
COc1ccc2c(c1)OC(O)(C(F)(F)C(F)F)CC2=O (stereo unspecified) 4.3%
COc1ccc(O)c(C(=O)c2cnc3onc(C(C)C)c3c2)c1 8.5%
Cc1ccc(S(=O)(=O)Cn2nnnc2CN2CCN(Cc3ccc4c(c3)OCO4)CC2)cc1 -3.7%
O=c1nc2s/c(=C\c3ccco3)c(=O)n2nc1Cc1ccccc1 0.1%
O=C(Cn1c(-c2cncs2)nc2ccccc21)NC1CCCC1 -3.3%
O=c1ccn(Cc2ccccc2Cl)cc1 0.5%
COc1ccc(C2=NOC(C(=O)NCc3ccco3)C2)cc1OC (stereo unspecified) 1.2%
CCC(C)NC(=O)N[C@@H](CCSC)C(=O)O (stereo partly specified) 1.5%
Cc1noc(C)c1S(=O)(=O)N1CCCC(C(=O)Nc2nccs2)C1 (stereo unspecified) 6.5%
Cc1ccc(S(=O)(=O)NCC(=O)OCC(=O)N2CCc3ccccc32)cc1 -2.9%
CCc1nnc(NC(=O)CSc2nnc(Cc3ccccc3)n2-c2ccc(OC)cc2)s1 3.3%
Cc1noc(C)c1CSc1nc2cc(S(=O)(=O)N3CCOCC3)ccc2o1 -0.9%
C=CCn1c2ccccc2c2nnc(SC(CC)C(=O)Nc3nc(C)c(C(=O)OCC)s3)nc21 (stereo unspecified) 2.6%
Cc1cccc(-n2c(Cc3cc(=O)[nH]c(=O)[nH]3)nnc2SC(C)C)c1 2.4%
Cc1cccc2cc(CN(Cc3nnnn3Cc3ccccc3)C3CCCC3)c(=O)[nH]c12 -8.4%
Cn1c(=O)c2c(nc(Br)n2CCSc2nc3ccccc3o2)n(C)c1=O 0.1%
